6 molecules from the supplement of paper PMC10105736 can be followed below.

Experiment in all cases: MAPPIT interaction score (arbitrary units); higher = stronger binary interaction signal, active = hit call of the paper
In one assay the target is CG14074. The note with it: MAPPIT configuration: N-N.
A further assay has as its target Su(var)2-10. As to conditions: MAPPIT configuration: N-C; pair source set: screen_3.
The next assay concerns the target TrxT. As to conditions: MAPPIT configuration: N-N; pair source set: screen_2.
The target in another assay is CG14190. The note with it: pair source set: RRS.
The target of a further assay is CG42512. The note with it: pair source set: RRS.
A further assay concerns the target CG14535. As to conditions: MAPPIT configuration: N-N; pair source set: screen_2.
In the next assay the target is CG14563. As to conditions: pair source set: RRS.
The next assay has as its target CG17162. The note with it: MAPPIT configuration: N-C; pair source set: screen_3.
The next assay deals with Dlc90F. The note with it: MAPPIT configuration: N-N; pair source set: Lit-BS-16.
A further assay addresses CG13965. As to conditions: MAPPIT configuration: N-C; pair source set: screen_4.
In a further assay the target is GstO3. The note with it: MAPPIT configuration: N-N; pair source set: DPIM.

A number with no mark means an inactive call.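 Rule for the calls: active = MAPPIT score above the 99th percentile of random reference set scores in the same batch; inactive = at or below it.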
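Note: HEK293T cells with Epo stimulation, STAT-responsive firefly luciferase reporter, fold induction versus unstimulated cells divided by the larger fold induction of two negative controls lacking either bait or prey.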

B1: z (protein)
chain: MSAQGEGGGAGGSGGGGAGSDGGGNAGQSSTGSGTVAVTNGGNSSAKNQLPLTPRFTAEEKEVLYTLFHLHEEVIDIKHRKKQRNKYSVRETWDKIVKDFNSHPHVSAMRNIKQIQKFWLNSRLRKQYPYRDGSSSNLSSGSAKISSVSVSVASAVPQQQQQQHHQQHDSVKVEPEYQISPDASEHNPQADTFDEIEMDANDVSEIDEDPMEQQQQQQQEAQAQAQAQAQAQAQVQSAAAEMQKMQQVNAVAAAAAANATMINTHQINVDQISAEKLTLNDLLHFKTARPREEIILIKHPEATATQIHTIPTQAQQHPMATITAGGYNQQIISEIKPQQITLAQYQAQQQQQAQAQAQAQAQAQAQAQAQAQAQAQAQQLAQQQLAAAQHQQLAAAVQVHHQQQQQQQAAVAVQQQQAAAAAAVKMQLTAATPTFTFSALPTVTAATTVPAAVPVPVATASSGSANSVAVNTSTASSVSINNTSLGGGGGNGATNSSATAADSFEERMNYFKIREAELRCKEQQLATEAKRIELNKAQDELKYMKEVHRLRVEELTMKIRILQKEEEQLRKCSTS
For the molecule B1, the MAPPIT interaction score with CG14074 (pair source set: screen_2) was -0.404; with Su(var)2-10, 1.09; in the assay with TrxT, -0.122.

B2: tut (protein)
chain: MDFESKYCTSQVNGTITITTRKVLDENLKSLLDEGKGELFLSCIPRNHSCSPRWIVEVASELGEVYIMRYKIDFSGNSRGYAYLQYINVDLKESAMQYLPMRFRQLCMCLRVEPSTNNRELVLKNVESSLRPWQVYQEMLKIHPFTIVRVYEYQLDQFFYIFEYRNNDSAASAHQRVRNSIRKFGEHAHISWLTAENILSRASGSFCFQREVSQNRTRRVPPRQKGCFKF
As for B2, the MAPPIT interaction score with CG14190 (MAPPIT configuration: N-C) was 0.351; in the assay with CG14190 (MAPPIT configuration: N-N), -0.511; with CG42512 (MAPPIT configuration: N-C), -0.391; with CG42512 (MAPPIT configuration: N-N), 0.0427.

B3: Deaf1 (protein)
chain: MEQVDSSTELHLNRKDLAALAEDVVKEEVILESSSHHHHHHHHQLDTKVRMVTSSSNDNSGSGGASGGTSGAGGGNGGGGVVSVPVSLPIGSMITGTTFNVITPDQLPPHFKPMLCVDNNGYLSGSTVSMGNDLKTIVIQQQQTQPGGGGGGANNAGTNTTATNTIGLNHDGSGSNNSHDSLATLEHAAGGASGVGGGGGGTGGGSSGWSENPSTQHNEVFQIRCKTTCAELYRSKLGSGGRGRCVKYKDKWHTPSEFEHVCGRGSSKDWKRSIKYGGKSLQSLIDEGTLTPHATNCSCTVCCDDEAGESASGPVRLFTPYKRRKRNQTDLDMESGPKRKRNTHHSNNNNSNTNNNNTSGSGANNCVDVTAAVAAATASVVDENNMFLSEENITSKDEPWAALNDSLDTSTELVDQSQMGNTYERETFVVNINDGSSIAVLDTSQSMKNIEHVYCTMVKATNDFKRMLNDMKQSFERRIEVLQKERDAAVSAMRVQVHADIDDPNISGSLHGNEIISAKKCANCNREALAECSLCRKTPYCSEFCQRKDWNAHQVECTRNPQTTTQQVMLLIDDQS
As to B3, in the assay with CG14535, the MAPPIT interaction score was 0.95.

B4: Mettl2 (protein)
chain: MLTTSSSTMLGKYGWQILRRLASKSWEHTRQRKKPSGAGSRVLTDAREVFEFNAWDHVQWDEEQELAAKAAVAKNSTSKMEAEQKERFQTDAPKFWDSFYGIHDNRFFKDRHWLFTEFPELAPLAADSAVLQPRSIFELGCGVGNTILPLLQYSSEPQLKVFGCDFSARAIEILRSQRQFDEKRCEVFVMDATLDHWQVPFEENSQDIIVMIFVLSAIEPKKMQRVLDNCYRYLRPGGLLLFRDYGRYDLAQLRFKSGKCMEDNFYVRGDGTMVYFFTEEELRGMMTQAGLQEEQLIVDRRLQVNRCRGLKMYRVWIQTKFRKPL
Turning to B4, the MAPPIT interaction score is 0.238 with CG14563 (MAPPIT configuration: N-C), -0.0268 in the assay with CG14563 (MAPPIT configuration: N-N), 1.73 with CG17162 and 0.581 in the assay with Dlc90F.

B5: RpLP2 (protein)
chain: MRYVAAYLLAVLGGKDSPANSDLEKILSSVGVEVDAERLTKVIKELAGKSIDDLIKEGREKLSSMPVGGGGAVAAADAAPAAAAGGDKKEAKKEEKKEESESEDDDMGFALFE
With B5, the MAPPIT interaction score with CG13965 was 2.1.

B6: PI31 (protein)
chain: MESGSTAKTGDFFYGWDLLYKTVKADVSKKSDLLIALVHFLLTKHYNFRCVGVGDDKTLPEEEGSELLPDSWNDDDTKYSLRYVHDKMLYLLLGHITEGSLLINLLDINTKKVSNICVEPETLVPEVKGGITTIMPSASEIVERYRRELLDPVFTGNSREVTTQTTNSPRPIGSDPDPLRIGEPRRGGSFIPSAFEPRPFGFPDVGRGDLDPLGRGGHGNLFSFPSRPNMGPGPVPRFDPFNPLNPNRPGQGGINPDHMRPPDWNPDYYM
With B6, the MAPPIT interaction score with CG14074 (pair source set: screen_1) was -0.274; with GstO3 it was 0.447.
